Test [1] in a line: qHTS assay to identify small molecule antagonists of the estrogen receptor alpha (ER-alpha) signaling pathway using the BG1 cell line in the presence of 0.1 nM 17-beta-estradiol - cell viability counter screen (AID 1259241). Also: nearly all actives have a fitted effect of over 40% in size. Also: potency is read from the fitted curve at half-maximal effect. To be noted: VM7Luc4E2 (BG1) viability, CellTiter-Fluor protease, 22 h, 0.1 nM estradiol agonist added; series mostly up to 92.4 µM. Summed up: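 The cell line endogenously expresses full-length ER-alpha and carries four EREs driving luciferase. Cells are cultured 5 days hormone-free, treated 22 hr with compounds and 0.1 nM estradiol, then viability is read by fluorescence.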

The nature of test [2]: qHTS assay to identify small molecule antagonists of the androgen receptor (AR) signaling pathway using the MDA cell line in the presence of 0.5 nM R1881 - cell viability counter screen (AID 1259242). Also: nearly all actives have a fitted effect of over 45% in size. Also: potency is read from the fitted curve at half-maximal effect. The conditions noted are these: MDA-kb2 viability, CellTiter-Fluor protease fluorescence, 16 h; series mostly up to 92.4 µM. Summed up:
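Cytotoxicity toward MDA-kb2 cells is measured by CellTiter-Fluor live-cell protease fluorescence after 16 hr compound exposure at 37C in the presence of 0.5 nM R1881 stimulator.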

Test [3] concerns the target Estrogen receptor (Homo sapiens) (UniProt P03372). Kind of test: qHTS assay to identify small molecule antagonists of the estrogen receptor alpha (ER-alpha) signaling pathway using the BG1 cell line in the presence of 0.1 nM 17-beta-estradiol (AID 1259244). Also: nearly all actives have a fitted effect of over 50% in size. The conditions noted are these: VM7Luc4E2 (BG1) ERE-luciferase, antagonist mode, 0.1 nM E2, 22 h; series mostly up to 92.4 µM. Summed up:
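After 5 days in hormone-depleted medium (charcoal-stripped serum, no phenol red), VM7Luc4E2 cells were seeded, incubated 24 h, then co-treated with compound and 0.1 nM (final) estradiol for 22 h before luminescence detection.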
On the technique in general: Quantitative high-throughput screening tests each substance at several concentrations.

Test [4] can be described thus: qHTS assay to identify small molecule HDAC inhibitors (AID 1259364). Also: top concentration of the series differs between compounds; nearly all actives have a fitted effect of over 45% in size. To be noted: HCT-116 HDAC-Glo I/II luminescence, 2 h; series mostly up to 92.4 µM. Summed up:
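Homogeneous cell-based luminescent assay of endogenous class I/II HDAC activity; HCT-116 cells, 2 h compound exposure, 30 min HDAC-Glo development at RT.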

Test [5] can be described thus: qHTS assay to identify small molecule agonists of the sonic hedgehog signaling (Shh) pathway - cell viability counter screen (AID 1259366). Also: nearly all actives have a fitted effect of over 50% in size. Also: potency is read from the fitted curve at half-maximal effect. The conditions noted are these: NIH/3T3 Gli1-Luc viability, CellTiter-Fluor, 24 h; series mostly up to 92.4 µM. Summed up:
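Viability measured fluorometrically (CellTiter-Fluor, 1hr, 37C) in 3T3 Gli1-Luc reporter cells after 23hr compound exposure within a 24hr incubation at 37C/5% CO2.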

Test [6] is described as follows: qHTS assay to identify small molecule antagonists of the sonic hedgehog signaling (Shh) pathway - cell viability counter screen (AID 1259367). Also: nearly all actives have a fitted effect of over 55% in size. Also: potency is read from the fitted curve at half-maximal effect. To be noted: NIH/3T3 Gli1-Luc viability, CellTiter-Fluor, 24 h; series mostly up to 92.4 µM. In short, it runs like this: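 After a 4 hr settling period, 3T3 Gli1-Luc cells were treated with DMSO-dissolved chemicals and conditioned medium, kept 24 hr at 37C in 5% CO2, and assayed for viability by CellTiter-Fluor fluorescence following 1 hr reagent incubation.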

Test [7] in a line: qHTS assay to identify small molecule agonists of the sonic hedgehog signaling (Shh) pathway (AID 1259368; calls by dose curve;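 also: NIH/3T3-derived 3T3Gli1-Luc cells carrying a stable Gli1-driven firefly luciferase reporter; nearly all actives have a fitted effect of over 15% in size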). To be noted: NIH/3T3 Gli1-Luc reporter, luciferase, 24 h; series mostly up to 92.4 µM. In short, it runs like this:
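Steps: seed 3T3 Gli1-Luc cells, incubate 4 hr at 37 C, pin-transfer compounds in DMSO alongside a positive control, incubate 24 hr, add luciferase detection reagent, wait 30 min at room temperature, read luminescence.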

Test [8] in a line: qHTS assay to identify small molecule antagonists of the sonic hedgehog signaling (Shh) pathway (AID 1259369; calls by dose curve; also: nearly all actives have a fitted effect of over 45% in size; also: potency is read from the fitted curve at half-maximal effect). To be noted: NIH/3T3 Gli1-Luc reporter, Shh antagonist, luminescence 24 h; series mostly up to 92.4 µM. In short, it runs like this: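 Inhibition of Shh signalling is measured as reduced Gli1-response-element firefly luciferase output in an NIH/3T3-derived stable reporter clone stimulated with conditioned medium for 24hr.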

Test [9] in a line: qHTS assay to identify small molecule agonists of the androgen receptor (AR) signaling pathway in the presence of an antagonist - cell viability counter screen (AID 1259379).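 Also: MDA-kb2 human breast cancer cells carrying an MMTV luciferase reporter; nearly all actives have a fitted effect of over 25% in size.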 To be noted: MDA-kb2 viability, CellTiter-Fluor, 16 h; series mostly up to 92.4 µM. In short, it runs like this:
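Fluorescence from CellTiter-Fluor, added after 15 hr and read 1 hr later, gave cell viability. Cells were MDA-kb2 exposed to compounds (15 concentrations) in the presence of 3.0uM nilutamide at 37C, 0% CO2.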

Test [10] has as its target Estrogen receptor (Homo sapiens) (UniProt P03372). Kind of test: qHTS assay to identify small molecule agonists of the estrogen receptor alpha (ER-alpha) signaling pathway in the presence of an antagonist (AID 1259383; calls by dose curve; also: top concentration of the series differs between compounds; nearly all actives have a fitted effect of over 15% in size). To be noted: VM7Luc4E2 cells, ERE-luciferase, +ICI-182,780, 22 h; series mostly up to 92.4 µM. In short, it runs like this: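 Cells are hormone-deprived for 5 days (charcoal-stripped FBS, no phenol red), plated for 24hr, spiked with 10.0nM ICI-182,780, then dosed at 15 concentrations. After 22hr at 37C, ONE-Glo luminescence reports ERE-luciferase activity.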

The nature of test [11]: qHTS assay to identify small molecule agonists or antagonists of the thyroid stimulating hormone receptor (TSHR) signaling pathway - wild type cell line counter screen (AID 1259384; calls by dose curve). The conditions noted are these: HEK293 wild type, cAMP HTRF counter-screen; series mostly up to 92.4 µM. In short, it runs like this:
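Wild-type HEK293 cells were plated 18 h at 37 C/5% CO2, pin-dosed with compound plus Ro20-1724 medium, held 30 min at room temperature, then given cAMP-d2 and anti-cAMP-cryptate; fluorescence was read after 1 h. Fifteen concentrations, triplicate.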

Test [12] concerns the target Thyrotropin receptor (Homo sapiens) (UniProt P16473). In words: qHTS assay to identify small molecule antagonists of the thyroid stimulating hormone receptor (TSHR) signaling pathway (AID 1259385; calls by dose curve; also: nearly all actives have a fitted effect of over 20% in size). The conditions noted are these: TSHR-HEK293 cAMP HTRF, TSH-stimulated antagonist mode; series mostly up to 92.4 µM. In short, it runs like this: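 TSHR-HEK293 cells were plated and held 18 h at 37C/5% CO2, then given compound plus Ro20-1724 and stimulated with TSH at 1.5 ng/mL final. After 30 min at room temperature, cAMP was detected with cAMP-d2/anti-cAMP-cryptate (1 h) by fluorescence.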

Test [13] in a line: qHTS assay to identify small molecule agonists of the estrogen receptor alpha (ER-alpha) signaling pathway in the presence of an antagonist - cell viability counter screen (AID 1259386).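 Also: cells exposed to compounds for 22 h at 37 °C before the viability read; nearly all actives have a fitted effect of over 30% in size.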 The conditions noted are these: VM7Luc4E2 viability, CellTiter-Fluor fluorescence, 22 h; series mostly up to 92.4 µM. Summed up:
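Cells are starved of estrogens for 5 days in charcoal-stripped serum, seeded for 24hr and co-treated with ICI-182,780 (10.0nM final) and test compounds. After 22hr at 37C, viability is read as CellTiter-Fluor fluorescence.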

Test [14] addresses Estrogen receptor beta (Homo sapiens) (UniProt Q92731). In words: qHTS assay to identify small molecule agonists of the estrogen receptor beta (ER-beta) signaling pathway (AID 1259377; active = well fitted activation curve with a large enough effect in the signal ratio in the repeat runs, not every such curve was filed as active; the % refers to the signal ratio). To be noted: ER-beta-UAS-bla HEK293T, beta-lactamase FRET ratio, 16 h; series mostly up to 92.4 µM. In short, it runs like this: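 A UAS-controlled beta-lactamase reporter in ER-beta-UAS-bla HEK293T cells reports receptor activation. Compounds act for 16 hr at 37C in 2% charcoal-stripped serum, and a FRET substrate is read by fluorescence after 2 hours.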

Test [15] shares this target. In words: qHTS assay to identify small molecule antagonists of the estrogen receptor beta (ER-beta) signaling pathway (AID 1259378; active = well fitted inhibition curve with a large enough effect in the signal ratio in the repeat runs, not every such curve was filed as active; the % refers to the signal ratio). The conditions noted are these: ER-beta-UAS-bla HEK293T, beta-lactamase FRET ratio, 16 h; series mostly up to 92.4 µM. Summed up:
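ER-beta-UAS-bla HEK293T (GripTite) cells in 2% charcoal-stripped FBS medium were preincubated 6 hr at 37C, dosed with compound, then stimulated with 1 nM E2 (final) for 16 hr; beta-lactamase reporter read by B/G FRET fluorescence after 2 hr substrate loading.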

The nature of test [16]: qHTS assay to identify small molecule agonists of the estrogen receptor beta (ER-beta) signaling pathway - cell viability counter screen (AID 1259380). Also: nearly all actives have a fitted effect of over 30% in size. Also: potency is read from the fitted curve at half-maximal effect. To be noted: ER-beta-bla HEK293T viability, CellTiter-Glo luminescence, 16 h; series mostly up to 92.4 µM. Summed up:
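Same-well viability counter screen. Cells: ER-beta-UAS-bla HEK293T, plated 6 hr before compound, in 2% charcoal-stripped FBS. Compound exposure 16 hr, 37C; viability by CellTiter-Glo luminescence after 30 min at room temperature.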

Test [17] in a line: qHTS assay to identify small molecule antagonists of the estrogen receptor beta (ER-beta) signaling pathway - cell viability counter screen (AID 1259382). Also: nearly all actives have a fitted effect of over 55% in size. The conditions noted are these: ER-beta-UAS-bla HEK293T viability, CellTiter-Glo luminescence, 16 h; series mostly up to 92.4 µM. Summed up:
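Following a 6 hr plating period, HEK293T cells carrying a UAS-driven beta-lactamase reporter under ER-beta control received compounds and 1nM E2 (final). After 16 hr at 37C and 2 hr substrate loading, CellTiter-Glo luminescence indicated viability.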

The nature of test [18]: qHTS assay to identify small molecule HDAC inhibitors - cell viability counter screen (AID 1259365). Also: nearly all actives have a fitted effect of over 50% in size. To be noted: HCT-116 viability, CellTiter-Glo ATP luminescence, 2 h; series mostly up to 92.4 µM. In short, it runs like this: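 Viability readout: CellTiter-Glo luminescence. Wild-type HCT-116 cells, 2hr compound treatment following overnight attachment at 37 C.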

Each structure is given as a SMILES string. Inconclusive results are not listed. Activity calls are given as the source filed them. Unless noted, calls follow the shape of the dose curve; as a rule, active = well fitted curve in the direction sought with a large enough effect in the repeat runs; inconclusive = weak or mixed curves; inactive = no such curve, though single readings can be large; an effect the other way counts as inactive or inconclusive.

Sequence of Estrogen receptor beta (Homo sapiens) (Q92731 whole entry, looked up): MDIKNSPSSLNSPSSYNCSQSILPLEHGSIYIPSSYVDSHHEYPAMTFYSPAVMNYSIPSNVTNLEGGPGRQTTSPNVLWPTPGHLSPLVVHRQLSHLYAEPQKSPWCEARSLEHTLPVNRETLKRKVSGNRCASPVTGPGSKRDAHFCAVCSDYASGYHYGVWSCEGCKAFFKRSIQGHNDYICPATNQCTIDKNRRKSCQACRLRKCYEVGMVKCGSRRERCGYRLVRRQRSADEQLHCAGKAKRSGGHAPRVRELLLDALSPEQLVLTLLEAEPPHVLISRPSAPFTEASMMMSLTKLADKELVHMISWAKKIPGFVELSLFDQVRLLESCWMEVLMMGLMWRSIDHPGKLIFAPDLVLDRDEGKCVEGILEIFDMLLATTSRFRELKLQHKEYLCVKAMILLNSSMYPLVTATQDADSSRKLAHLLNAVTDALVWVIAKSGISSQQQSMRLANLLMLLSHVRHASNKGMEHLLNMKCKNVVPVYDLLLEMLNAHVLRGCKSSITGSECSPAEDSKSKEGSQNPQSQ
Sequence of Estrogen receptor (Homo sapiens) (P03372 whole entry, looked up): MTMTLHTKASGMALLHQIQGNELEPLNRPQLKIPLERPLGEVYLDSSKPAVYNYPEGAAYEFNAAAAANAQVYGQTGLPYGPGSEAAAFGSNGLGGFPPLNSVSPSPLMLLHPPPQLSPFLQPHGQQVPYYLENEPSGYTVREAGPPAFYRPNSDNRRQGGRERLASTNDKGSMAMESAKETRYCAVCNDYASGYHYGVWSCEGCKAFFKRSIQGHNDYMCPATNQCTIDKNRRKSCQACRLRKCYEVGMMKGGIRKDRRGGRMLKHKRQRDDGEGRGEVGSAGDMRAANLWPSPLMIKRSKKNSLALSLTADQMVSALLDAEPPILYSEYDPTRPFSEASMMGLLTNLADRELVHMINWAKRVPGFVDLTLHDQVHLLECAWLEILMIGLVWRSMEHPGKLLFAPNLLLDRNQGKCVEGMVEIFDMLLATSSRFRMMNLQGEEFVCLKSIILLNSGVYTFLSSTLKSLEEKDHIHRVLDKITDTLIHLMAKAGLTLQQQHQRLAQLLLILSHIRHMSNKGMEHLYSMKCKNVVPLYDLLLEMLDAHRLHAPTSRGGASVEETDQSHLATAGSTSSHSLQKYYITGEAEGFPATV
Sequence of Thyrotropin receptor (Homo sapiens) (P16473 whole entry, looked up): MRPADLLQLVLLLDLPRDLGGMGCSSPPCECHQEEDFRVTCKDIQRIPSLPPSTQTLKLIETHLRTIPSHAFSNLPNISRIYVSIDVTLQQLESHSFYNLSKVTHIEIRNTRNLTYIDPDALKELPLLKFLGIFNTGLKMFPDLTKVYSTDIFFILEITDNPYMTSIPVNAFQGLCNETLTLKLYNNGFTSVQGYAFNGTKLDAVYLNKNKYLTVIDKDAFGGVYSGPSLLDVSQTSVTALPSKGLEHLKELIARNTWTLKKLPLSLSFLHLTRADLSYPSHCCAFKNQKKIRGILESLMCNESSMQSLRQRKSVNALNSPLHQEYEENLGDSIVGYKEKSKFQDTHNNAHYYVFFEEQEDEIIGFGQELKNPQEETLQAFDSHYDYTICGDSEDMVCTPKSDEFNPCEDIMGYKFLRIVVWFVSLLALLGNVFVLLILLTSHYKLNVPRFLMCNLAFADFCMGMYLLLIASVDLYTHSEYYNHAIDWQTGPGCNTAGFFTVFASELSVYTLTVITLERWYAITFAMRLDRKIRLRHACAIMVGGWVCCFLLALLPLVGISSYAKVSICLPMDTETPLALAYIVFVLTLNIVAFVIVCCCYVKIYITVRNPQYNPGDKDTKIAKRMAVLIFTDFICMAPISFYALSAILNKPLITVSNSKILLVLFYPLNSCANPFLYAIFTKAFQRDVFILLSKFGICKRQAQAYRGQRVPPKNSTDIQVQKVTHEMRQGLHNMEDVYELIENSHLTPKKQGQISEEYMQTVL

With `COP(=S)(OC)Oc1nc(Cl)c(Cl)cc1Cl`, the Potency entry in test [1], in test [2], in [3], in test [4], in test [5] and in test [6] was “inactive” in each case. The Potency result in test [7], in test [8], in test [9], in test [10], in test [11] and in test [12] was “inactive” throughout. In [13], the Potency entry was “inactive”.

Regarding `COC(=O)C(C)N(C(=O)c1ccco1)c1c(C)cccc1C` (stereo not drawn), the Potency result in test [1], in [2], in test [3], in test [4], in [5] and in test [6] was “inactive” in each case. The Potency result in [7], in test [14], in [15], in test [9], in test [16] and in [17] was “inactive” throughout. Further, the Potency result in test [10], in test [11], in [12] and in [13] was “inactive” each time.

With `CC(Cl)CCl` (stereo not drawn), the Potency entry in [1], in test [2], in [4], in [18], in test [5] and in test [6] was “inactive” throughout. Besides, the Potency entry in test [7], in [8], in [14], in test [9], in test [16] and in [17] was “inactive” in each case. The Potency result in test [10], in test [11], in [12] and in test [13] was “inactive” throughout.

Regarding `O=Cc1ccccc1`, the Potency result in [1], in test [2], in test [4], in test [18], in [5] and in test [6] was “inactive” throughout. Moreover, the Potency entry in [7], in test [8], in [14], in test [9], in [16] and in [17] was “inactive” in each case. In addition, the Potency entry in [11], in test [12] and in test [13] was “inactive” throughout.

Consider `CCO/N=C(\CC)C1=C(O)CC(c2c(C)cc(C)cc2C)CC1=O` (stereo not drawn), for which the Potency result in test [1], in test [2], in test [4], in test [18], in test [5] and in test [6] was “inactive” in each case. Moreover, the Potency entry in [9], in test [17], in [10] and in test [13] was “inactive” each time. In addition, the Potency in [8] is 5450 nM (active).

Take `C#CC1(O)CCCCC1`: the Potency entry in test [1], in [2], in test [4], in test [18], in test [5] and in test [6] was “inactive” each time. For the same compound, the Potency result in test [8], in test [14], in test [15], in test [9], in test [16] and in test [17] was “inactive” throughout. In addition, the Potency entry in test [11], in [12] and in test [13] was “inactive” throughout.

As for `CCC[CH2][Sn]([CH2]CCC)([O]C(C)=O)[O]C(C)=O`, the Potency in test [1] is 692 nM (active); in test [2], 347 nM (active); in test [5], 6170 nM (active); in test [6], 27600 nM (active); in [8], 2190 nM (active); in test [16], 276 nM (active). Further, the Potency entry in test [4], in test [18], in [14], in [10], in [11] and in test [12] was “inactive” throughout.

Values taken from PubChem BioAssay (Tox21).
